In paper PMC7862700, “An all-to-all approach to the identification of sequence-specific readers for epigenetic DNA modifications on cytosine”:

Columns and labels:
Experiment in all cases: DAPPL (digital affinity profiling via proximity ligation, sequencing); 10 mM Tris-HCl pH 7.5, 50 mM NaCl, 1 mM DTT, 4% glycerol, room temperature, 30 min; GST-TFs on glutathione beads, 16-mer random dsDNA library, 0.1% formaldehyde crosslink after washing; high values mean tight binding
Conditions in all cases: protein: recombinant; tags: N-terminal GST; dsDNA, one strand shown
ELK1 = molecular target: T1, ELK1 (Homo sapiens, UniProt P19419 1-428)
T1 sequence: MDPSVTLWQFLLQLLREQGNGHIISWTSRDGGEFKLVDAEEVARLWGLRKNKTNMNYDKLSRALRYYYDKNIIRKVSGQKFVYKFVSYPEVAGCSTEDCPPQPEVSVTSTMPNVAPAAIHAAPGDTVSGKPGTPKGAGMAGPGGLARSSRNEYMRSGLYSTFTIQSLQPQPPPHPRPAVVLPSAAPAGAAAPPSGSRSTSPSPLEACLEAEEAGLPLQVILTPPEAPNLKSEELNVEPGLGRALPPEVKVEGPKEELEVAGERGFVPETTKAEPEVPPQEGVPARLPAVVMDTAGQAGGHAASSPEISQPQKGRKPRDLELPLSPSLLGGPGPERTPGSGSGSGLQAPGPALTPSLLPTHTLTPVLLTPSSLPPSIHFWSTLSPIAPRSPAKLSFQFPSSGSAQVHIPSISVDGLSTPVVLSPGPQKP
Summary of the method: (§1)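 Pools were built from human transcription factors expressed in yeast as GST fusions, captured on glutathione beads and DNA-barcoded, along with a tag-only sample. Incubation with 200 nmole of a 16-mer random double-stranded DNA library lasted 30 min at room temperature in Tris/NaCl/DTT/glycerol buffer, and was followed by washing, 0.1% formaldehyde crosslinking, proximity ligation, PCR amplification and Illumina NextSeq500 sequencing. Binding signal is the quotient of each hexamer's read frequency for a factor and its frequency for the tag-only sample.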

GABPA = molecular target: T2, GABPA (Homo sapiens, UniProt Q06546 1-454)
T2 sequence: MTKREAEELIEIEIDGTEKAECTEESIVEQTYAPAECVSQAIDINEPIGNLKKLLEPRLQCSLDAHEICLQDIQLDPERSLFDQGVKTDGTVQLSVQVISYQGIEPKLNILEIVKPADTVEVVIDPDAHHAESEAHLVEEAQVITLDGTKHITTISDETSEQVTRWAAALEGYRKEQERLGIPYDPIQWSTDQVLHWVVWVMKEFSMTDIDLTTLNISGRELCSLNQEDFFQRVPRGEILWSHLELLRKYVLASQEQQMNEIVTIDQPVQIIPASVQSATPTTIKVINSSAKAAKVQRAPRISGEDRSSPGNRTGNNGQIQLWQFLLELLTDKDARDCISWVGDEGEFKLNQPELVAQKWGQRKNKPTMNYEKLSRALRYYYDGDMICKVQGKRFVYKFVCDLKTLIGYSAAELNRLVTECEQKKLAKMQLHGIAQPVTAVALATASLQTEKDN
Summary of the method: as §1

ERG = molecular target: T3, ERG (Homo sapiens, UniProt P11308 1-479)
T3 sequence: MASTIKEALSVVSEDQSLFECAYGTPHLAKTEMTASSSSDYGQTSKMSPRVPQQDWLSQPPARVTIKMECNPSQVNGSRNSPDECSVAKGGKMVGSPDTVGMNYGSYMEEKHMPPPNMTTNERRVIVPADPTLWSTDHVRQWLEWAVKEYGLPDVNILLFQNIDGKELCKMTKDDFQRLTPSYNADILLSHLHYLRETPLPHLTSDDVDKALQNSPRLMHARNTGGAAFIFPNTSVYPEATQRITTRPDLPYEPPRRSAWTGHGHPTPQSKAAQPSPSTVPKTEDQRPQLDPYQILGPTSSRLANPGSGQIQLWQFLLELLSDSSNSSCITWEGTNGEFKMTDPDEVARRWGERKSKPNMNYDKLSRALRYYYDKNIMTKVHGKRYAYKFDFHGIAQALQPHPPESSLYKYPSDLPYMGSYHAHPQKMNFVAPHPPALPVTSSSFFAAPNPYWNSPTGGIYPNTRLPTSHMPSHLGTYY
Summary of the method: as §1

ELF1 = ELF1 (Homo sapiens, UniProt P32519 1-619)
Chain of ELF1 (P32519 whole entry): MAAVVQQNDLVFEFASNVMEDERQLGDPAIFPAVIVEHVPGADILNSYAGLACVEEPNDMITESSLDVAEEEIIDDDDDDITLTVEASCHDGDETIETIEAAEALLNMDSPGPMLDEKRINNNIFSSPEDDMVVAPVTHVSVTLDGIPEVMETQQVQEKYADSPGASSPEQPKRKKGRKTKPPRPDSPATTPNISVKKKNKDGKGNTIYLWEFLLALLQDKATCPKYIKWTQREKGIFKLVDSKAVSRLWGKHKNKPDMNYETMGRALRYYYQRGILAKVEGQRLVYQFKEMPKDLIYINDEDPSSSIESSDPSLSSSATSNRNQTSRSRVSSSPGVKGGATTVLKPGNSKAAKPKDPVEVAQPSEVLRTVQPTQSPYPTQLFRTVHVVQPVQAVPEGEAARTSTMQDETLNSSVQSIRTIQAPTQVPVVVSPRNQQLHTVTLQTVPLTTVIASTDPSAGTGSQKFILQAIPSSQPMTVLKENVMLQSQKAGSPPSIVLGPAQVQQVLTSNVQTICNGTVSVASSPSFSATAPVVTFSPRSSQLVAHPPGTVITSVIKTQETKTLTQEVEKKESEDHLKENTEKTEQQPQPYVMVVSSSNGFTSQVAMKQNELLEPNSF
Summary of the method: as §1

EHF = molecular target: T4, EHF (Homo sapiens, UniProt Q9NZC4 1-300)
T4 sequence: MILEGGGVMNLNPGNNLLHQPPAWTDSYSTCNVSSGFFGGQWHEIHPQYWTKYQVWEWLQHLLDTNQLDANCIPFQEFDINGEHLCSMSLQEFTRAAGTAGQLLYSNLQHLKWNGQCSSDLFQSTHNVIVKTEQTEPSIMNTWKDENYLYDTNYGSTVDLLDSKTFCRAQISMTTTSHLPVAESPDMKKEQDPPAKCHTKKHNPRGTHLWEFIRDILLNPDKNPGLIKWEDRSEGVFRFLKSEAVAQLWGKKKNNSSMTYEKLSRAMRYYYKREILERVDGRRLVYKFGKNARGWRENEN
Summary of the method: as §1

SPI1 = SPI1 (Homo sapiens, UniProt P17947 1-270)
Summary of the method: as §1

SPIB = SPIB (Homo sapiens, UniProt Q01892 1-262)
Chain of SPIB (Q01892 whole entry): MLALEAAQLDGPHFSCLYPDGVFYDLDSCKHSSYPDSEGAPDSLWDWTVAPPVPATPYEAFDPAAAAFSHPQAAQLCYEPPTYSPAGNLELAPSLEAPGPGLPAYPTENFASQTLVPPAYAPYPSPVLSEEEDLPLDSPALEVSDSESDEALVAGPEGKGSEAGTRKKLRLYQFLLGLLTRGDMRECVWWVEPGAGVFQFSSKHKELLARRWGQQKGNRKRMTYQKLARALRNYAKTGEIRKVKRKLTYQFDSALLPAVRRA
Summary of the method: as §1

FEV = molecular target: T5, FEV (Homo sapiens, UniProt Q99581 1-238)
T5 sequence: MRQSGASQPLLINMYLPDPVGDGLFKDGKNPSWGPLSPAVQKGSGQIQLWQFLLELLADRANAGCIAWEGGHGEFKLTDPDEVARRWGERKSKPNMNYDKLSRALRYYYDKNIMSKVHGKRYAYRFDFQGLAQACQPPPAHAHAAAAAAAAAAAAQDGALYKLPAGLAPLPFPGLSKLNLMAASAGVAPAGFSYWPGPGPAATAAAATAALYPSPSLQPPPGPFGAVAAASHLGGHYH
Summary of the method: as §1

ETV5 = ETV5 (Homo sapiens, UniProt P41161 1-510)
Chain of ETV5 (P41161 whole entry): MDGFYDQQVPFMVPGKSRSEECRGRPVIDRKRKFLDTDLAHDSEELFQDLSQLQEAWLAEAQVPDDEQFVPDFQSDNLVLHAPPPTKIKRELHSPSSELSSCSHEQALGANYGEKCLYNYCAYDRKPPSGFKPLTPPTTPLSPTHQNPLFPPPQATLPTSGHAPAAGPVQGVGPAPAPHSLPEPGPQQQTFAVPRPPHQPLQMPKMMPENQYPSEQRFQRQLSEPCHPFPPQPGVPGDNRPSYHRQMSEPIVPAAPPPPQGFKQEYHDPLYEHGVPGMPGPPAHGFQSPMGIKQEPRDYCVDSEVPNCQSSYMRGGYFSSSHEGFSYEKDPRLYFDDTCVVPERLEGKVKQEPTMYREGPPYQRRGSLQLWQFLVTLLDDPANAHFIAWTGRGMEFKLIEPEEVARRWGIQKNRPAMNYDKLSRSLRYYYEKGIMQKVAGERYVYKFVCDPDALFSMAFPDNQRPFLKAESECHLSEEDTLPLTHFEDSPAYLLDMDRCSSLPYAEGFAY
Summary of the method: as §1

ELF4 = ELF4 (Homo sapiens, UniProt Q99607 1-663)
Chain of ELF4 (Q99607 whole entry): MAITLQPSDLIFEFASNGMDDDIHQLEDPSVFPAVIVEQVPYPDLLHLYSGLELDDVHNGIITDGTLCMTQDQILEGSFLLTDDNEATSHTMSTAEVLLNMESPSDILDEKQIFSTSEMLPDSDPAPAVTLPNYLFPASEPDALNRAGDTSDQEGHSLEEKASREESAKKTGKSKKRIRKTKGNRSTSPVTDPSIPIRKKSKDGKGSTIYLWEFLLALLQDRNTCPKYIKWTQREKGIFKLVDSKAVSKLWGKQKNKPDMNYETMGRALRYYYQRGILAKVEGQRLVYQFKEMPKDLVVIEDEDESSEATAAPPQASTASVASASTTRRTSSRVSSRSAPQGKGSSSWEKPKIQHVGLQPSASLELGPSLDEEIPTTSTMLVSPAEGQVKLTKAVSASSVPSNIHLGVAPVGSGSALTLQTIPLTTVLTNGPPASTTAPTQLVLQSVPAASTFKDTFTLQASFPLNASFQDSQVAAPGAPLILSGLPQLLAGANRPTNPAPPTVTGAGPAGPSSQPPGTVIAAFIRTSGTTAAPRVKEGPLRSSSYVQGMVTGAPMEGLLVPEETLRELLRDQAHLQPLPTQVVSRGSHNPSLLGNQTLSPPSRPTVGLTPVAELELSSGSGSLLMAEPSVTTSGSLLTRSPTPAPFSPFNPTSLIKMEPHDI
Summary of the method: as §1

ELK4 = molecular target: T6, ELK4 (Homo sapiens, UniProt P28324-2 1-405)
T6 sequence: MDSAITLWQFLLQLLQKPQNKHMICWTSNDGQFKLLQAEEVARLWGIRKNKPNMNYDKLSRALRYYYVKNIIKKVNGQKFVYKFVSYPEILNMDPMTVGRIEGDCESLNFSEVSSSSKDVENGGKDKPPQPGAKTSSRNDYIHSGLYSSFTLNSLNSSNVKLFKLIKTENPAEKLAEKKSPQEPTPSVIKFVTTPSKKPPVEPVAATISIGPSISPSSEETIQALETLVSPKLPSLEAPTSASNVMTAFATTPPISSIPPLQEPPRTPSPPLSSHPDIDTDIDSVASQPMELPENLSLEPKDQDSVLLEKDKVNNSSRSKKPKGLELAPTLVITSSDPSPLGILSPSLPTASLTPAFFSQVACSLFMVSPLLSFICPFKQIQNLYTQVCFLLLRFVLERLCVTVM
Summary of the method: as §1

ELF3 = molecular target: T7, ELF3 (Homo sapiens, UniProt P78545 1-371)
T7 sequence: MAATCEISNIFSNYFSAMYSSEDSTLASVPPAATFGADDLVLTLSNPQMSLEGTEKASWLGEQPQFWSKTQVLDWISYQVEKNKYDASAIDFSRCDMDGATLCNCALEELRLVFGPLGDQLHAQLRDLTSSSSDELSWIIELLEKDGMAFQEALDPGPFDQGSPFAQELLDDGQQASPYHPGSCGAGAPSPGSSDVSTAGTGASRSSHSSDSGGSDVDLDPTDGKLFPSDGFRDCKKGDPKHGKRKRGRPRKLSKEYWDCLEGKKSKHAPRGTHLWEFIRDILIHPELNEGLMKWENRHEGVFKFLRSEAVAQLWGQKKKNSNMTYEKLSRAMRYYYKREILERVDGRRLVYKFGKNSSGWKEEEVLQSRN
Summary of the method: as §1

ETV3L = molecular target: T8, ETV3L (Homo sapiens, UniProt Q6ZN32 1-361)
T8 sequence: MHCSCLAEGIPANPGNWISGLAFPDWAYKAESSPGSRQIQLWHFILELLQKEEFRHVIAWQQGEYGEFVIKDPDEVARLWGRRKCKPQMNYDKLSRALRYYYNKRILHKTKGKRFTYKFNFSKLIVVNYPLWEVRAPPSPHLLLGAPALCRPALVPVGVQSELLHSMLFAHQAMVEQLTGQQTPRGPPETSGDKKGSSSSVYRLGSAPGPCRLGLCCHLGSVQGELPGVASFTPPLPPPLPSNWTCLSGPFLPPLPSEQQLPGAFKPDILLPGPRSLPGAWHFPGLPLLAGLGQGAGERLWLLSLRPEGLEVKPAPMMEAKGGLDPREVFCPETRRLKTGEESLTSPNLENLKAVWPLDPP
Summary of the method: as §1

SPDEF = molecular target: T9, SPDEF (Homo sapiens, UniProt O95238 1-335)
T9 sequence: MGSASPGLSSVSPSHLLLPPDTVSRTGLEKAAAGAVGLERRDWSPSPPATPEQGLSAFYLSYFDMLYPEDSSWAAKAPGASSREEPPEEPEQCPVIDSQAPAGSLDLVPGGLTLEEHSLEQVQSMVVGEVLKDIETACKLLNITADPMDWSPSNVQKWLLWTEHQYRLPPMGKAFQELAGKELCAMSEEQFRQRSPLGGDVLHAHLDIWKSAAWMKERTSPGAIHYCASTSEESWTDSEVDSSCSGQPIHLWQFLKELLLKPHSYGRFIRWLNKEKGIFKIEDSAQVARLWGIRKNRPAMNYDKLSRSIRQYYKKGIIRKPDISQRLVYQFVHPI
Summary of the method: as §1

ETV7 = molecular target: T10, ETV7 (Homo sapiens, UniProt Q9Y603 1-341)
T10 sequence: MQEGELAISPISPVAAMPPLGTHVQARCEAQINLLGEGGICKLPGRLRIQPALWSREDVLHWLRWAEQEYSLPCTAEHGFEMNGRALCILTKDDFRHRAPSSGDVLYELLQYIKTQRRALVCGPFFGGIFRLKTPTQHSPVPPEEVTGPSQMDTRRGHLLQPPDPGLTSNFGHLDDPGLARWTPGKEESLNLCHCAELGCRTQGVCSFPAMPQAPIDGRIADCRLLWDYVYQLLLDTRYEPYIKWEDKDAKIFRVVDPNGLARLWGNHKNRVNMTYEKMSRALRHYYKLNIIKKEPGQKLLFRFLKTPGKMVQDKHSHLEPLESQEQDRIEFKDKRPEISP
Summary of the method: as §1

ETV6 = ETV6 (Homo sapiens, UniProt P41212 1-452)
Chain of ETV6 (P41212 whole entry): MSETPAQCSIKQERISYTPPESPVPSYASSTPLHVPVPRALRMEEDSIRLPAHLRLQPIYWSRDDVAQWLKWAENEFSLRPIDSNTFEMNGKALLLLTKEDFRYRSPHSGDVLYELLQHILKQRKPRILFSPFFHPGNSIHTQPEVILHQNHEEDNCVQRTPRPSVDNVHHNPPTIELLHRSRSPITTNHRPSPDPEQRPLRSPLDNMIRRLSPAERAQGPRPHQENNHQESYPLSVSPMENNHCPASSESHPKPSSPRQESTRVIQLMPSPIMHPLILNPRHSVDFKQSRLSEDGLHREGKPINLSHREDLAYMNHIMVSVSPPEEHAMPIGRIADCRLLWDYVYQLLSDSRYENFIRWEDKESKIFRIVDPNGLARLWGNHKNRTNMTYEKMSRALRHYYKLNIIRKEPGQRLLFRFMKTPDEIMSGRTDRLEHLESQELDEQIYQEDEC
Summary of the method: as §1

Row | Sequence | binding signal (ELK1) | binding signal (GABPA) | binding signal (ERG) | binding signal (ELF1) | binding signal (EHF) | binding signal (SPI1) | binding signal (SPIB) | binding signal (FEV) | binding signal (ETV5) | binding signal (ELF4) | binding signal (ELK4) | binding signal (ELF3) | binding signal (ETV3L) | binding signal (SPDEF) | binding signal (ETV7) | binding signal (ETV6)
1 | GTACGA | 1.03 fold enrichment (6-mer frequency, TF over GST control) | 1.14 fold enrichment (6-mer frequency, TF over GST control) | 1.04 fold enrichment (6-mer frequency, TF over GST control) | 1.08 fold enrichment (6-mer frequency, TF over GST control) | 1.04 fold enrichment (6-mer frequency, TF over GST control) | 1.05 fold enrichment (6-mer frequency, TF over GST control) | 1.05 fold enrichment (6-mer frequency, TF over GST control) | 1.01 fold enrichment (6-mer frequency, TF over GST control) | 1.02 fold enrichment (6-mer frequency, TF over GST control) | 1.11 fold enrichment (6-mer frequency, TF over GST control) | 1.04 fold enrichment (6-mer frequency, TF over GST control) | 1.11 fold enrichment (6-mer frequency, TF over GST control) | 1.09 fold enrichment (6-mer frequency, TF over GST control) | 1.02 fold enrichment (6-mer frequency, TF over GST control) | 1.16 fold enrichment (6-mer frequency, TF over GST control) | 1.05 fold enrichment (6-mer frequency, TF over GST control)
2 | ACTCAG |  |  | 1.06 fold enrichment (6-mer frequency, TF over GST control) | 1.07 fold enrichment (6-mer frequency, TF over GST control) |  |  |  | 1.02 fold enrichment (6-mer frequency, TF over GST control) | 1.03 fold enrichment (6-mer frequency, TF over GST control) | 1.08 fold enrichment (6-mer frequency, TF over GST control) |  | 1.02 fold enrichment (6-mer frequency, TF over GST control) | 1.01 fold enrichment (6-mer frequency, TF over GST control) |  | 1.05 fold enrichment (6-mer frequency, TF over GST control) | 1.05 fold enrichment (6-mer frequency, TF over GST control)
